TEAD-YAP block – TEAD-YAP interaction inhibition, primary screen, TEAD-YAP interaction inhibitor project, luminescence, HEK-TIYL cells | TEAD-Gal4/YAP UAS-luciferase luminescence | inhibition, % at 9.12 µM | 1.4% of 640,000 active | AID 1259422, 2018; in the data active = inhibition above about 32%
MITF primary – MITF inhibitors, primary screen, biochemical, AlphaScreen, human. Microphthalmia-associated transcription factor (Homo sapiens), O75030. 0.91% of 650,000 active. inhibition, % at 2.6 µM. AlphaScreen MITF homodimerization, bead proximity signal. AID 1259374, 2018; in the data active = inhibition above about 50%
Target sequence (O75030 whole entry, looked up): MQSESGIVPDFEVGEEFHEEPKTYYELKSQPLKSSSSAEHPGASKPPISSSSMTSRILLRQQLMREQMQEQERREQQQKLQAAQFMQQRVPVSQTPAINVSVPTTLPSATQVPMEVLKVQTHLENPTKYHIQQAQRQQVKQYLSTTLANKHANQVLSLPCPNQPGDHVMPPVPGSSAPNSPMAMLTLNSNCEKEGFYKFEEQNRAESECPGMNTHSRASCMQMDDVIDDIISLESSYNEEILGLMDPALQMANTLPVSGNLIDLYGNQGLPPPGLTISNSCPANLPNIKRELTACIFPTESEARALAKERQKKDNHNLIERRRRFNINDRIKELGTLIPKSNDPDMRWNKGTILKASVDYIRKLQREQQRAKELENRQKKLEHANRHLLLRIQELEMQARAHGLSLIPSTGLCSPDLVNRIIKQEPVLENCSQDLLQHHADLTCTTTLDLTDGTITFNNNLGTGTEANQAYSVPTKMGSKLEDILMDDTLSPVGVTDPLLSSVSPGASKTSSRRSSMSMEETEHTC
FBW7 act – FBW7 E3 ligase activators, primary screen, biochemical, AlphaScreen, human; AlphaScreen FBW7–phospho-cyclin E peptide binding, activator screen; normalized activity (activation), % at 26.1 µM; 0.13% of 650,000 active; AID 1259310, 2017; in the data active = normalized activity above about 1.9%;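 note: purified mutant Fbw7 with reduced substrate affinity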
GPR151 ag – activators of human GPR151, primary screen, cell-based, PathHunter beta-arrestin, luminescence; PathHunter beta-arrestin GPR151 cells; activation, % at 11.2 µM; 1% of 650,000 active; AID 1508602, 2020; in the data active = activation above about 4.9%
Large screens that a line does not name were inactive. Sampled rows, rich in hits. Any-hit rate of the full collection: about 3.4%.

Cc1ccc(NC(=O)c2cc(=O)c3cc(C)ccc3o2)cc1	none
Cc1nnsc1C(=O)N/N=C/c1ccccc1	none
CCNC(=S)N/N=C/c1ccccc1OC(C)C	none
CCN(CC)c1ccc2cc(C(=O)Nc3cccc4ncccc34)c(=O)oc2c1	none
Cc1noc(-c2ccc(NC(=O)c3cccnc3)cc2)n1	TEAD-YAP block 43
O=[N+]([O-])c1cccc(/C=N/NC2=Nc3cccc4cccc2c34)c1	none
Cn1c(C(=O)O)c(CC(=O)Nc2ccc3c(c2)OCO3)c2ccccc21	none
COc1ccc(-c2noc(CN(Cc3c(C)nn(C)c3C)C(C)C)n2)c(OC)c1OC	TEAD-YAP block 59
Cc1cccc(N=C2NC(=O)/C(=C\c3ccc(N(C)C)cc3)S2)c1	TEAD-YAP block 41.9
Cc1ccc(C2=N/C(=C/c3cccs3)C(=O)O2)cc1C	none
COc1ccc(C2=CC(c3ccccc3F)n3c(nc4ccccc43)N2)cc1 (stereo unspecified)	TEAD-YAP block 35
COc1ccc(Cl)cc1Nc1nc(-c2ccc(O)c(O)c2)cs1	none
O=C1CCCC2=C1C(c1cccc([N+](=O)[O-])c1)Nc1ccc(C(=O)c3ccccc3)cc1N2 (stereo unspecified)	TEAD-YAP block 54
COc1ccc(-c2cc3nc(C)c(C)c(Cl)n3n2)cc1	none
CC(=O)N1CCc2cc(Br)cc(S(=O)(=O)Nc3cccc(F)c3)c21	none
Cc1ncn(-c2ccc(Nc3nccc(Nc4cccc(N5CCOCC5)c4)n3)cc2)n1	TEAD-YAP block 63
CNC(=O)c1ccccc1Nc1cc(NC(=O)Cc2ccc(F)cc2)ncc1C(F)(F)F	TEAD-YAP block 72
CC(=O)OCC(=O)Nc1ccc(C#N)cc1	none
O=C(CSc1nncn1-c1ccccc1)Nc1nc2c(F)c(F)c(F)cc2s1	FBW7 act 3.9
O=C1CCCN1CCCNc1nc(Nc2ccncc2)nc2c1ncn2-c1ccsc1	TEAD-YAP block 60.3
O=c1c2ccccc2nc(/C=C\c2ccc(F)c(F)c2)n1-c1cccc(C(F)(F)F)c1	none
O=C(Nc1cc(C(F)(F)F)ccc1Oc1ccc(Cl)c(Cl)c1)c1cccnc1	none
Cc1c(CN2CCN(Cc3cccs3)C(CCO)C2)c(=O)n(-c2ccccc2)n1C (stereo unspecified)	none
c1ccc(-c2cn3c4c(nnc3n2)CCCC4)cc1	TEAD-YAP block 43.7
Cc1cccc(-n2ncc3c(Nc4cccc(C)c4C)ncnc32)c1	TEAD-YAP block 42.2
Cn1nc(CC(=O)Nc2ccc(F)cc2Cl)c2ccccc2c1=O	TEAD-YAP block 45.8
O=C(COc1ccccc1-c1ccccc1)NN=C1CCCC1	TEAD-YAP block 60.9
CS(=O)(=O)NCc1nnc(SCC(=O)c2ccc(F)cc2)o1	none
Fc1ccccc1-c1cn2c3c(nnc2n1)CCCC3	TEAD-YAP block 92
CCn1nnnc1SCC(=O)Nc1cccc(NC(C)=O)c1	none
COc1ccc(CNC(=O)C2CC(c3ccccc3OC)=NO2)cc1 (stereo unspecified)	TEAD-YAP block 48.0
O=C(Nc1ccc2c(c1)OCCO2)c1ccccc1F	TEAD-YAP block 41
Cc1ccc(CCNC(=O)c2c(N)[nH]n3c(=O)c4ccccc4nc23)cc1	TEAD-YAP block 35
COc1ccccc1-n1c(SCC(=O)Nc2nccs2)nnc1-c1cccnc1	TEAD-YAP block 55.7
Cc1sc(NC(=O)CSc2nnnn2-c2ccccc2)nc1-c1ccccc1	none
CN1CCN(Cc2cc(Br)c3cccnc3c2O)CC1	TEAD-YAP block 45, MITF primary 89
O=C1CCCN1CCCNc1nc(NCCCN2CCCC2=O)c2ncn(-c3ccsc3)c2n1	TEAD-YAP block 38.7
COC(=O)C1=C(C)Nc2ncnn2C1c1ccc(OC)c(OC)c1 (stereo unspecified)	none
Cc1ccc(C(=O)c2oc3ccc(N)cc3c2C)cc1	TEAD-YAP block 54
CCOC(=O)c1ccc(N2C(=O)CC(NCCc3ccc(Cl)cc3Cl)C2=O)cc1 (stereo unspecified)	none
O=C(NCc1cccnc1)/C(=C\c1ccc(Br)cc1)S(=O)(=O)c1ccccc1	TEAD-YAP block 86
O=C(O)c1cccc(COc2ccc(CO)cc2Cl)c1	TEAD-YAP block 95
COc1ccc(-c2nc3c(c4c2C[C@H](c2ccccc2)OC4)CN(C(=O)N[C@@H](C)c2ccccc2)CC3)c(C)c1	none (no result: TEAD-YAP block)
COc1ccccc1N1CCN(Cc2cc(Cl)c(O)c3ncccc23)CC1	TEAD-YAP block 82, MITF primary 74
Cc1cnc(Nc2ccncn2)nc1NCc1cccc(C(F)(F)F)c1	none
CC[n+]1cccc2ccc3cccnc3c21	none
Cc1ccc(-c2ccc3cnc(Nc4ccc(-n5cnc(N6CCOCC6)n5)cc4)nc3c2)cn1	FBW7 act 2.3
COc1ccc(/C=C2\N=C(c3ccco3)OC2=O)cc1	none
COc1cc(Nc2nc(-c3cccc(C(C)=O)c3)nc3nc[nH]c23)cc(OC)c1OC	FBW7 act 1.9
COc1ccccc1OCC(=O)Nc1ccccc1C(=O)O	none
FC(F)(F)c1cc(Nc2nccc(-c3cncc(N4CCOCC4)c3)n2)ccc1Cl	none
CC1=NN(c2ccc(C(=O)O)cc2)C(=O)/C1=C\c1ccc([N+](=O)[O-])o1	MITF primary 71
c1nc2nc(Nc3ccc(N4CCOCC4)cc3)nc(Nc3ccc4c(c3)OCO4)c2[nH]1	TEAD-YAP block 45
Cc1nc2cc(-c3ccccc3)nn2c(N)c1-c1ccccc1	TEAD-YAP block 37
CCOC(=O)c1c(NC(=O)COc2ccc(I)cc2)sc(C)c1C	none
Cc1ccc(C(=O)Nc2sc3c(c2C(N)=O)CCCCC3)o1	TEAD-YAP block 55
O=C(Cc1cccs1)N/N=C\c1ccc(O)cc1	none
CN(C)N1C(N)=C(C#N)C(c2ccc(C(F)(F)F)cc2)C2=C1CCCC2=O (stereo unspecified)	FBW7 act 2.1
CCCCN1C(=O)S/C(=C/c2ccc(OC)cc2)C1=O	none
COc1ccc(NS(=O)(=O)c2cc3c4c(c2)CC(=O)N4CCC3)cc1OC	none
CCOC(=O)C1CCCCN1Cc1ccc(O)cc1 (stereo unspecified)	none
CCCCCSc1nnc2nc(C)cc(C)n12	none
O=C(CCC(=O)N1CCN(c2ccccc2)CC1)N1CCN(c2ccccc2)CC1	none
COc1ccc(C2=C/C(=C/c3ccco3)C(=O)O2)cc1OC	MITF primary 74
N#Cc1c(C(F)(F)F)c2c([nH]c1=S)CCCC2	none
COc1ccccc1CNS(=O)(=O)c1ccc(F)cc1	none
COc1ccc(C(=O)Nn2c(SCC(=O)NCCc3ccccc3)nc3ccccc3c2=O)cc1	TEAD-YAP block 71
O=[N+]([O-])c1ccc(S(=O)(=O)N2CCN(Cc3ccccc3F)CC2)cc1	none

Screens: PubChem, The Scripps Research Institute Molecular Screening Center
